TGFb SMAD3 inh: qHTS for Inhibitors of TGF-b; HepG2 CAGA-GFP TGF-b/SMAD3 reporter, GFP fluorescence, 18 h; TGF-beta stimulated, 500 pg/mL final; Potency, µM (series often up to 46.1 µM), inactives show top-dose activity, negative = inhibition, usual class: inhibitors; AID 588855, 2011; 1.2% of 410,000 active; further: on the % scale 0 is the no-effect control and ±100 the full control effect; nearly all actives have a fitted effect of over 65% in size
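TGF-beta reporter screen: HEPG2 CAGA-GFP, 1% FBS, 500 pg/mL TGF-beta final, 18 h; per-cell GFP summed per well; curves fitted and categorized by class.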
ATXN viability: Viability Counterscreen for Primary qHTS for Inhibitors of ATXN expression; S2 cells (HEK-293 line with an ATXN2-luciferase reporter) viability, CellTiter-Fluor protease fluorescence, 24 h; 0.49% of 400,000 active; AID 651635, 2014; Potency, µM (highest dose often 56.7 µM), most hits filed as cytotoxic; further: nearly all actives have a fitted effect of over 40% in size
A549 tox: Nrf2 qHTS screen for inhibitors: counterscreen for cytotoxicity | 0.16% of 390,000 active | A549 ARE-Fluc cells, CellTiter-Fluor viability, 18-24 h | AID 504648, 2011 | Potency, µM (series often up to 46 µM), inactives show at the top dose activity change, negative = cytotoxicity, most hits filed as inhibitors; further: on the % scale 0 is the no-effect control and ±100 the full control effect
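A549 ARE_Fluc cells in 5% FBS OPTI-MEM were exposed to compounds in concentration-response for 18-24 h at 37 deg C. Viability was read by CellTiter-Fluor fluorescence (Ex 405/Em 525) after 30 min, before the luciferase read.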
HepG2 tox: qHTS for Inhibitors of TGF-b: Cytotox Counterscreen | Potency, µM (highest dose often 46.1 µM), for inactives: at the highest dose activity change, negative = cytotoxicity, usual class: cytotoxic | AID 588856, 2011 | HepG2 CAGA-GFP viability, ATP luminescence, 18 h | 0.76% of 410,000 active
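CellTiter-Glo luminescence gave cytotoxicity after 18 hours at 37 degrees C. The cells were HepG2 CAGA-GFP in 1% FBS DMEM, stimulated with 500 pg/mL TGF-beta after compound addition. %Activity was normalised to no-cell wells (complete cell-killing) and DMSO (no toxicity), and curves were fitted and classified.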
ATXN2 expr inh: Primary qHTS for Inhibitors of ATXN expression. HEK-293 ATXN2-luciferase reporter, luminescence, 24 h. Potency, µM (titrated, usually from 57 µM), for the others: top-dose activity change, negative = inhibition, actives largely listed as inhibitors. 0.72% of 360,000 active. AID 1745845, 2022; further: on the % scale 0 is the no-effect control and ±100 the full control effect; nearly all actives have a fitted effect of over 55% in size
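qHTS (up to 57 uM final) was run with 24 h compound exposure of reporter cells at 37 °C. Each well was multiplexed: SteadyGlo luminescence measured ATXN2-luciferase expression after a fluorogenic Gly-Phe-AFC viability readout (25 uM final).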
Nrf2 block: Nrf2 qHTS screen for inhibitors | A549 ARE-Fluc reporter, luciferase luminescence, 18-24 h | Potency, µM (doses to about 46 µM), for inactives: top-dose activity change, negative = inhibition, hits mostly inhibitors | 2.1% of 360,000 active; further: on the % scale 0 is the no-effect control and ±100 the full control effect; nearly all actives have a fitted effect of over 60% in size
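A549 ARE_Fluc cells (5000/well, 5% FBS OPTI-MEM) pre-incubated 2 h, then treated with compounds 18-24 h at 37C/5% CO2 in concentration-response. CellTiter-Fluor viability read first; BugLite luciferase luminescence after 15 min at room temperature gives Nrf2 activity.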
Numbers without * were called inactive. Sampled rows, rich in hits. Any-hit rate of the full collection: about 3.8%. The call rests on the fitted dose curve; in most records, active means well fitted curve in the direction sought with a large enough effect; inconclusive means small, poorly fitted or top-dose-only effect, or another doubt; inactive means no such curve, though single readings can be large; an effect the other way counts as inactive or inconclusive. Potency means the concentration at half of the fitted maximal effect.

For Cc1ccc(Cn2c(CN3CCC(C(=O)NCc4cccnc4)CC3)cc3ccccc32)cc1 the results were TGFb SMAD3 inh inconclusive, A549 tox 1%, HepG2 tox 11µM* and ATXN2 expr inh inconclusive.
Cc1cnc(SCc2ccccn2)nc1C1CCCN(C(=O)c2cc3ccccc3oc2=O)C1 (stereo unspecified) was read as ATXN viability inactive.
For CCCn1c(SC(C)C(=O)NCC2CCCO2)nc2sc(CC)cc2c1=O (stereo unspecified) the results were TGFb SMAD3 inh 15%, ATXN viability inactive, A549 tox inconclusive, HepG2 tox -4%, ATXN2 expr inh 1% and Nrf2 block -33%.
For Cc1cccc(NC(=O)CSc2nc3ccccc3c(=O)n2C)c1 the results were TGFb SMAD3 inh -15%, ATXN viability inactive, A549 tox -5%, HepG2 tox -21%, ATXN2 expr inh -22% and Nrf2 block 12µM*.
Cc1ccc(S(=O)(=O)N2[C@@H](c3ccc(C(C)(C)C)cc3)C(C(=O)O)=CC[C@H]2c2ccc3c(c2)OCO3)cc1 was read as TGFb SMAD3 inh inconclusive, ATXN viability inactive, A549 tox -21%, HepG2 tox -23%, ATXN2 expr inh -2% and Nrf2 block 23µM*.
For Cc1c(C#N)c2ccccc2n1CCOc1ccccc1F the results were TGFb SMAD3 inh inconclusive, ATXN viability inactive, A549 tox -2%, HepG2 tox 6%, ATXN2 expr inh -6% and Nrf2 block 23µM*.
`CNc1snc(C)c1C(=O)OCC(=O)c1ccc(Cl)cc1` gave TGFb SMAD3 inh -12%, ATXN viability inactive, A549 tox 3%, HepG2 tox -20% and Nrf2 block inconclusive.
Screening Cc1cccc(NC(=O)c2ccc(-c3nc(CSc4ccccc4)c(C)o3)cc2)c1C returned TGFb SMAD3 inh -15%, ATXN viability inconclusive, A549 tox 0%, HepG2 tox -59%, ATXN2 expr inh -4% and Nrf2 block 13µM*.
Screening O=C(Cn1sc2ccccc2c1=O)Nc1ccccc1 returned TGFb SMAD3 inh 18µM*, HepG2 tox -94% and ATXN2 expr inh 35µM*.
Screening Cc1sc2ccccc2[n+]1CCC[n+]1c(C)sc2ccccc21 returned TGFb SMAD3 inh 11µM* and HepG2 tox -38%.
COc1cc(/C=C2/CCC/C(=C\c3cc(O)c(OC)c(Cl)c3)C2=O)cc(Cl)c1O was read as TGFb SMAD3 inh inconclusive, A549 tox inconclusive, HepG2 tox 13µM*, ATXN2 expr inh inconclusive and Nrf2 block inconclusive.
Screening O=C(c1ccccc1)N1c2nc(-c3ccco3)nn2C2(CCCCC2)[C@@H]2CCCC[C@@H]21 returned TGFb SMAD3 inh inconclusive, A549 tox -16%, HepG2 tox -7% and Nrf2 block 14%.
Screening O=C(Nc1ccccc1NC(=O)NC1CCCCC1)NC1CCCCC1 returned TGFb SMAD3 inh -18%, ATXN viability inconclusive, A549 tox -1%, HepG2 tox -11% and ATXN2 expr inh 20µM*.
`Cc1ccc(S(=O)(=O)N2CCC3(CC2)OCCN3S(=O)(=O)c2c(C)cc(C)cc2C)cc1` gave TGFb SMAD3 inh 8%, ATXN viability inactive, A549 tox -3%, HepG2 tox -18%, ATXN2 expr inh -9% and Nrf2 block 1%.
Screening CCOc1ccc(CNC(=O)c2cccc(NC(=O)N3CCSc4ncccc43)c2)cc1 returned TGFb SMAD3 inh 0%, A549 tox 2%, HepG2 tox -1% and Nrf2 block inconclusive.
`COc1ccc(NC(=O)Cn2nnc(C(=O)NCc3cccs3)c2N)c(OC)c1` gave TGFb SMAD3 inh 1%, ATXN viability inactive, A549 tox inconclusive, HepG2 tox -7%, ATXN2 expr inh -18% and Nrf2 block 18µM*.
CCOc1cc(C(=O)Nc2ccc(-c3cn4cccnc4n3)cc2)cc(OCC)c1OCC was read as TGFb SMAD3 inh inconclusive, A549 tox -9%, HepG2 tox -65% and Nrf2 block inconclusive.
For CCCCN=C1NC(=O)C(CC(=O)NCCc2ccc(OC)cc2)S1 (stereo unspecified) the results were TGFb SMAD3 inh 12%, ATXN viability inconclusive, A549 tox 0%, HepG2 tox 5% and Nrf2 block -1%.
C[C@@H]1[C@H](O)C[C@@]23COC(=O)C2=CCCC3[C@@]1(C)CCC1COC(=O)C1 (stereo partly specified) was read as TGFb SMAD3 inh -1%, ATXN viability inactive, A549 tox 4%, HepG2 tox 1%, ATXN2 expr inh -1% and Nrf2 block 1%.
Clc1ccccc1Nc1nc(NCC2CC2)nc2ccsc12 was read as TGFb SMAD3 inh -7%, ATXN viability inactive, HepG2 tox -22% and ATXN2 expr inh -16%.
`COc1ccc(-c2csc(NC(=O)c3ccc(OCC(=O)N4CCOCC4)c(OC)c3)n2)cc1OC` gave TGFb SMAD3 inh 0%, ATXN viability inconclusive, A549 tox -13%, HepG2 tox -21%, ATXN2 expr inh 16µM* and Nrf2 block inconclusive.
For Cc1cccc(C(=O)N[C@H](C(=O)Nc2nccs2)C(C)C)c1 the results were TGFb SMAD3 inh -19%, ATXN viability inactive, A549 tox -5%, HepG2 tox 0%, ATXN2 expr inh -6% and Nrf2 block -3%.
Cc1ccc(C(NC(=O)C2CCN(Cc3ccc(Oc4ccccc4)cc3)CC2)c2ccccn2)cc1 (stereo unspecified) was read as TGFb SMAD3 inh inconclusive, ATXN viability inconclusive, HepG2 tox 11µM* and ATXN2 expr inh inconclusive.
Screening CCC1CN(C(=O)N2CCC(C(=O)Nc3ccccc3F)CC2)c2ccccc2O1 (stereo unspecified) returned TGFb SMAD3 inh inconclusive, ATXN viability inactive, A549 tox 2%, HepG2 tox 0%, ATXN2 expr inh -10% and Nrf2 block 1%.
For COc1ccc(C(C)=O)cc1CSc1nnc(Nc2ccccc2)s1 the results were TGFb SMAD3 inh -8%, ATXN viability inactive, A549 tox -24%, HepG2 tox -27%, ATXN2 expr inh inconclusive and Nrf2 block 23µM*.

Screens deposited in PubChem BioAssay by National Center for Advancing Translational Sciences (NCATS).
